# Source: PubChem (several laboratories)
# NTR1 agonist: agonists of human NTR1, primary screen, imaging, U2OS cells, beta-arrestin-GFP, high content; NTR1-U2OS beta-arrestin-GFP spot imaging, agonist mode; activation, % at 20 µM; 0.17% of 330,000 active; AID 493036, 2011;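 active means activation at or above 40% of the spot to cytoplasm intensity ratio, with at least 20 cells analyzed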
# GRK2 inh: compounds blocking aptamer binding on GRK2 – biochemical, human GRK2, bead flow cytometry, HTS, primary screen. Beta-adrenergic receptor kinase 1 (Homo sapiens), P25098. FAM-aptamer displacement from GRK2. inhibition of aptamer binding, % at 10 µM. 0.59% of 330,000 active. AID 488847, 2010;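 active means inhibition of aptamer binding above 40%, roughly 3 SD of noise, on plates passing a quality check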;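 further: median bead fluorescence of bound FAM aptamer so fluorescent compounds give negative values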
# Target sequence (P25098 whole entry, looked up): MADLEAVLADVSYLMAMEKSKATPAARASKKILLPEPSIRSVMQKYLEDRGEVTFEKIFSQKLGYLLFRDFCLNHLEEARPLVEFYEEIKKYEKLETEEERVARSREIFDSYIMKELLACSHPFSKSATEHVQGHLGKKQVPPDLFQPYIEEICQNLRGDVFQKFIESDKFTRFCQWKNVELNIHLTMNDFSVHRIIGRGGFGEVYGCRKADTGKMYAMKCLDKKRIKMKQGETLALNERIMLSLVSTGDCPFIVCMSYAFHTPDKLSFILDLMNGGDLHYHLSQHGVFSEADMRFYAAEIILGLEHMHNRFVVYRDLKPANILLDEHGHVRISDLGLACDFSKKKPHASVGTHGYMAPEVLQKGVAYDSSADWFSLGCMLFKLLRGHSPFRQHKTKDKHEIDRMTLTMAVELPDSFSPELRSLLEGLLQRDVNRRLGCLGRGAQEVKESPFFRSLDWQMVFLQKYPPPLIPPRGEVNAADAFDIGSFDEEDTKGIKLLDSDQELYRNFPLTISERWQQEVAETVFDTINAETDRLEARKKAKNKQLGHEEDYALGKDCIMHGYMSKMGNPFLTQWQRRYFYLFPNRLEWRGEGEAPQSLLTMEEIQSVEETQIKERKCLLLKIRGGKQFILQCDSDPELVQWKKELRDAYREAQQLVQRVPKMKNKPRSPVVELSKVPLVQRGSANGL
# Platelet DG rel: inhibitors of platelet dense granule secretion, primary screen, cell-based, MLPCN, human platelets; 0.22% of 300,000 active; inhibition, %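 (compounds screened at 7.5 µM in platelet-rich plasma)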; human platelet-rich plasma, SFLLRN dense granule ATP release, luminescence; AID 1663, 2009;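 active means mean replicate score, as percent of positive control, at or above 50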
# MIN6 prolif-1: inducers of MIN6 beta-cell proliferation, primary screen, ATP luminescence, uHTS; AID 2380, 2010; MIN6 cells proliferation, ATPlite luminescence, 48 h; cells starved in 0.2% serum; 100% = growth in 10% serum; 0.29% of 330,000 active; proliferation, % at 10 µM;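 active means compounds whose signal lies at least 3.5 SD above the mean of all wells on their plate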
# MIN6 prolif-2: inducers of beta-cell proliferation in MIN6, confirmation, MIN6 cells, mouse. shares compounds with MIN6 prolif-1. ATPlite luminescence, 48 h; cells kept in 0.2% serum; scaled between 0.2% and 10% serum. proliferation increase, % at 50 µM. 920 tested, under 10 active;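 active means proliferation increase above 40% at any of the four tested concentrations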
# Hits are given with their value; – = inactive; · = not tested or not shown. In the library only some 1.2% were active in any assay of this set; here they are far more common.
SMILES,NTR1 agonist,GRK2 inh,Platelet DG rel,MIN6 prolif-1,MIN6 prolif-2
O=C(O)[C@H](Cc1ccccc1)NC(=O)N1CCOCC1,–,–,–,–,·
Cc1ccc(S(=O)(=O)CC(=O)N2CCOCC2)cc1,–,–,–,–,·
COc1ccccc1NC(=O)N1CCN(c2ccccc2F)CC1,–,–,–,7.3,–
Cc1nnc(N/N=C/c2ccc(-c3ccc(Br)cc3)o2)n1N,–,–,–,–,·
COc1ccc(-c2csc(NC(=O)CN3C(=O)C4CC=CCC4C3=O)n2)cc1 (configuration not stated),–,–,·,–,·
COc1ccc(N2CCN(S(=O)(=O)CCNC(=O)/C=C/c3ccccc3)CC2)cc1,–,–,–,–,·
CCNC(=S)NNC(=O)c1cc(-c2cccc(OC)c2)nc2ccccc12,–,–,–,–,·
COc1ccc(/C=C/C(=O)OCC(=O)N2CCCCCC2)c(OC)c1,–,–,·,–,·
Cc1cccc(S(=O)(=O)Nc2nc3ccccc3nc2Nc2cccc(C(=O)O)c2)c1,–,–,–,6.6,–
C=CCN1C(=O)/C(=C2/Sc3ccccc3N2CC)SC1=S,–,–,–,–,·
Cc1ccc(OCC(=O)N2CC3(C)CC2CC(C)(C)C3)cc1 (configuration not stated),–,–,–,6.8,–
COC(=O)c1[nH]c2ccccc2c1CN1CCOCC1,–,–,–,–,·
CCCCCCNC(=O)Nc1ccccc1,–,–,–,8.2,–
CCC(C)(C)NC(=O)C(c1ccccn1)N(C(=O)c1csnn1)C1CCCCC1 (configuration not stated),–,–,–,–,·
O=C(O)c1cc(-c2ccccc2Cl)n(-c2ccc(F)cc2)n1,–,–,–,8.0,–
CSc1ccccc1NC(=O)CN(Cc1ccc(Cl)cc1)S(C)(=O)=O,–,–,–,5.0,–
COc1cc(C(=O)NCC(=O)NC(C)CCc2ccccc2)cc(OC)c1OC (configuration not stated),–,–,–,–,·
N#Cc1ccc(C(=O)Nn2cnnc2)cc1,–,–,–,8.2,–
COc1ccc(C(=O)COC(=O)c2cc([N+](=O)[O-])ccc2N2CCOCC2)c(OC)c1,–,–,–,12.3,–
COc1ccc(OC)c(S(=O)(=O)N2CCN(c3ncccn3)CC2)c1,–,–,–,–,·
CCc1noc(C)c1C(=O)N1CCN(S(=O)(=O)c2c(C)c(C)cc(C)c2C)CC1,–,–,–,14.0,–
N#Cc1c2c(c(NCCN3CCOCC3)n3c1nc1ccccc13)CCCC2,–,–,–,7.5,–
c1ccc2c(N3CCCC3)nc(-c3ccncc3)nc2c1,–,–,–,13.8,–
CCOC(=O)c1cc2c(=O)n3ccccc3nc2n(Cc2ccco2)c1=NC(=O)c1cccnc1,–,–,–,9.5,–
CO/N=C/c1c(C(=O)OC)nn(-c2ccccc2)c1Cl,–,–,–,–,·
SMILES,NTR1 agonist,GRK2 inh,Platelet DG rel,MIN6 prolif-1,MIN6 prolif-2
COc1ccc(C(=O)N=C2SC3CS(=O)(=O)CC3N2Cc2ccc(OC)c(OC)c2)cc1 (configuration not stated),–,–,–,10.8,–
Cc1ccc2c(c1)cc(CN(Cc1ccc3c(c1)OCO3)C(=O)c1ccccc1)c1nnnn12,–,–,–,8.0,–
COCCCn1c(C(=O)NC2CCCCC2C)cc2c(=O)n3cccc(C)c3nc21 (configuration not stated),–,–,–,4.9,–
O=C(CNC(=O)c1ccccc1F)OCc1nc2ccc(Cl)cc2n1CCO,–,–,·,–,·
COc1cc(/C(C)=N/NC(=O)c2nnn(-c3nonc3N)c2-c2cccs2)ccc1O,–,–,–,4.6,–
COc1ccc(/C=N/NC(=O)c2cnccn2)cc1O,–,–,–,0.0,–
CCCc1c2ccccc2nc2ccccc12,–,–,–,7.2,–
Cc1ccc(S(=O)(=O)N[C@H](C(=O)OCC(=O)NC(=O)C2CCCCC2)C(C)C)cc1,–,–,·,–,·
Nc1nnnn1/N=C/c1ccccc1OCc1ccc(Cl)cc1Cl,–,–,–,–,·
CCOc1ccc(OCC)c(S(=O)(=O)NCc2cccnc2)c1,–,–,–,–,·
COc1cc(N)c(Cl)cc1C(=O)OCC(=O)NCC1CCCCC1,–,–,·,8.8,–
Cc1ccc(NC(=O)CSc2nnc(-c3cc(C)[nH]n3)n2N)c(C)c1,–,–,–,–,·
CCOC(=O)C1CCN(C(=O)c2ccco2)CC1,–,–,·,–,·
COC1CCCN(Cc2nc(Cc3ccccc3F)no2)C1 (configuration not stated),–,–,–,–,·
CN1CCN(c2nc3ccccn3c(=O)c2/C=C(\C#N)S(=O)(=O)c2ccc(Cl)cc2)CC1,–,–,–,–,·
COc1ccc(CNc2cc(C)ccc2C)c(OC)c1OC,–,–,–,9.2,–
OCCC1CN(Cc2c(F)cccc2Cl)CCN1C1CCCC1 (configuration not stated),–,–,–,8.1,–
CC[C@@H]1C/C=C\Cc2ccccc2[C@H](C(=O)C[C@H](O)CC(C)=O)OC1=O,–,–,·,–,·
Cc1ccccc1CSCC(=O)c1c(N)n(CC(C)C)c(=O)n(C)c1=O,–,–,–,–,·
CCN(CC(=O)NCc1cccs1)C(=O)C(c1ccccc1)c1ccccc1,–,–,–,–,·
COc1cc(NC(=O)c2ccccc2F)c(OC)cc1NC(=O)CN1CCCCC1,–,–,–,9.3,–
O=C(c1cccs1)N1CCc2c([nH]c3ccccc23)C1c1ccc(Cl)cc1 (configuration not stated),–,–,–,–,·
Cc1ccc(C2=CC(c3ccccc3)n3ncnc3N2)cc1 (configuration not stated),–,–,–,12.1,–
S=C1NCCc2ccccc2C1c1ccccc1Cl (configuration not stated),–,–,–,5.3,–
COc1ccc(CCNC(=O)CN(C)S(=O)(=O)c2cccs2)cc1,–,–,·,–,·
CCCCC(OC(=O)CN1C(=O)COc2ccccc21)C(=O)NC1CCCCC1 (configuration not stated),–,–,–,10.9,–
COCCOc1ccc(C(F)(F)F)cc1NC(=O)c1ccccc1F,–,–,–,6.7,–
CCC1CCC2(CC1)NC(=O)N(CC(=O)NCc1ccccc1Cl)C2=O (configuration not stated),–,–,·,–,·
CCOc1ccccc1-n1c(SCC(=O)N2CCCc3ccccc32)nnc1-c1cccnc1,–,–,–,6.6,–
